“And” between values parts separate entries of the source, which are not always exact repeats. Equal values may be shown once. Inconclusive results are not listed. A call without a number means that no potency is given here. The source made the active and inactive calls. Calls follow the shape of the dose curve; as a rule, active = well fitted inhibition curve with a large enough effect in the signal ratio in the repeat runs (not every such curve was filed as active); inconclusive = weak or mixed curves, or effect the other way; inactive = no such curve, though single readings can be large or run the other way; the % refers to the signal ratio.
Potency is read from the fitted curve at half-maximal effect.

In the assay the target is Peroxisome proliferator-activated receptor delta (Homo sapiens) (UniProt Q03181). In words: qHTS assay to identify small molecule antagonists of the peroxisome proliferator-activated receptor delta (PPARd) signaling pathway (AID 743215).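 Also: cells stimulated with agonist L165041 at 300 nM final during compound exposure.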 The note with it: HEK293H PPARd-UAS-bla, beta-lactamase FRET ratio, antagonist, 17 h; series mostly up to 62 µM. An excerpt: U.S. Tox21 Program National Center for Advancing Translational Sciences [NCATS] NIH Chemical Genomics Center [NCGC] U.S. Environmental Protection Agency [EPA] National Institutes of Environmental Health Sciences [NIEHS] National Toxicology Program [NTP] U.S. Food and Drug Administration [FDA] Tox21 Assay Overview: The peroxisome proliferator-activated receptors (PPARs) are lipid-activated transcription factors of the nuclear receptor superfamily with three distinct subtypes namely PPAR alpha, PPAR delta (PPARd) and PPAR gamma. All these subtypes heterodimerizes with Retinoid X receptor (RXR) and have different physiological functions. […] To identify the compounds that inhibit PPAR-delta signaling, GeneBLAzer PPAR delta UAS-bla HEK293H cell line (Invitrogen, Carlsbad, CA, USA) containing a beta-lactamase reporter gene under the control of an Upstream Activator Sequence (UAS) was used to screen the Tox21 compound library.
Peroxisome proliferator-activated receptor delta (Homo sapiens), sequence (Q03181 whole entry, looked up): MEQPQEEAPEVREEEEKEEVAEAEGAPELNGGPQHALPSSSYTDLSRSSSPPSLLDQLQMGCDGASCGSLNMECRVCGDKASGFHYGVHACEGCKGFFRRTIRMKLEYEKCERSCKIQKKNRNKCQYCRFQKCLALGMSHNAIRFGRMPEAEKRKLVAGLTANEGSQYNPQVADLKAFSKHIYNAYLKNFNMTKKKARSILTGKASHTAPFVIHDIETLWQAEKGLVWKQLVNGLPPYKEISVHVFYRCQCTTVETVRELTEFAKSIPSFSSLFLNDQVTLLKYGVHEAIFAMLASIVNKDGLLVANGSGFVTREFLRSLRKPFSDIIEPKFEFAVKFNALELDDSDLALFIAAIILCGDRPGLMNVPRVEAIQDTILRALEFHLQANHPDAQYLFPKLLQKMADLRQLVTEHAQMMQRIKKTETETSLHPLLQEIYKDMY
Tox21 Assay Protocol Summary: PPARd-bla cells were dispensed at 3000 cells/5uL/well in 1536-well black wall/clear bottom plates using a Multidrop Combi (Thermo Fisher Scientific, Waltham, MA) dispenser. After the assay plates were incubated at 37 C and 5% CO2 for 5 h, 23 nL of compounds dissolved in DMSO, positive controls or DMSO only was transferred to the assay plate by a Pintool station (Kalypsys, San Diego, CA), followed by addition of 1ul L165041 (300 nM, final concentration in the wells). The assay plates were incubated at 37 C for 17 h, and then 1 uL of LiveBLAzerTM B/G FRET substrate was added using a Bioraptr Flying Reagent Dispenser (FRD) workstation (Beckman Coulter, Indianapolis, IN, USA). The assay plates were incubated at room temperature for 2 h and fluorescence intensity was measured by an Envision plate reader (PerkinElmer, Shelton, CT).
As to `O=c1[nH]cc(F)c(=O)[nH]1`, the Potency result is “inactive”. As to `CC12CCC(CC1)C(C)(C)O2`, the Potency result was “inactive”. With `Cc1cc(C)nc(NS(=O)(=O)c2ccc(N)cc2)n1` the entry was “inactive”; with `CCCCCCCCCCCCCCCC[N+](C)(C)Cc1ccccc1`, “inactive”; with `CS(=O)(=O)OCCCCOS(C)(=O)=O`, “inactive”. Turning to `Cc1cccc(C)c1`, the Potency entry was “inactive”.

Take `CCCCCCCCCCCC[N+](C)(C)Cc1ccccc1`: the Potency was 26.6 µM (active). Take `O=CC(=O)c1ccccc1`: the Potency entry was “inactive”.

In the case of `NS(=O)(=O)O`, the Potency result is “inactive”. With `CCOC(N)=O` the entry was “inactive”; with `CN(C)C(=S)SC(=S)N(C)C`, 0.596 µM (active); with `O=S1(=O)OC(c2ccc(O)cc2)(c2ccc(O)cc2)c2ccccc21`, “inactive”. With `O=C1NC(=O)C(c2ccccc2)(c2ccccc2)N1` the entry was “inactive”. With `Cc1ncc([N+](=O)[O-])n1CCO` the entry was “inactive”; with `Cc1cn([C@H]2C=C[C@@H](CO)O2)c(=O)[nH]c1=O`, “inactive”.

`CCCCC1(COC(=O)CCC(=O)O)C(=O)N(c2ccccc2)N(c2ccccc2)C1=O`: the Potency entry is “inactive”. Turning to `CC(=O)C(=O)O`, the Potency result is “inactive”. With `Nc1c(N=Nc2ccc(-c3ccc(N=Nc4cc(S(=O)(=O)O)c5ccccc5c4N)cc3)cc2)cc(S(=O)(=O)O)c2ccccc12` the entry was “inactive”; with `Cc1ncc([N+](=O)[O-])n1C`, “inactive”; with `Cc1c(C(=O)O)c(O)cc2c1C(=O)c1c(O)c([C@@H]3O[C@H](CO)[C@@H](O)[C@H](O)[C@H]3O)c(O)c(O)c1C2=O`, “inactive”. As for `CCCc1cc(=O)[nH]c(=S)[nH]1`, the Potency result was “inactive”. The value for `OC[C@H]1O[C@H](O[C@]2(CCl)O[C@H](CCl)[C@@H](O)[C@@H]2O)[C@H](O)[C@@H](O)[C@H]1Cl` was “inactive”.

On to `CC1(C)O[C@@H]2C[C@H]3[C@@H]4CCC5=CC(=O)C=C[C@]5(C)[C@@]4(F)[C@@H](O)C[C@]3(C)[C@]2(C(=O)CO)O1`, for which the Potency entry is “inactive”.

In the case of `C=C(C)C(=O)OCC(C)O` (stereo not given), the Potency result was “inactive”.

Turning to `CN(C)CCOC(C)(c1ccccc1)c1ccccn1` (stereo not given), the Potency result is “inactive”. `O=c1[nH]cnc2c1ncn2[C@H]1CC[C@@H](CO)O1`: the Potency result was “inactive”. With `CCCCOC(=O)c1ccc(O)cc1` the entry was “inactive”.

`CN1[C@@H]2CC(OC(=O)[C@H](CO)c3ccccc3)C[C@H]1[C@@H]1O[C@@H]12` (stereo not given in full): the Potency result was “inactive”. For the compound `CCCCCCCC(=O)OCC(COC(=O)CCCCCCC)OC(=O)CCCCCCC`, the Potency result was “inactive”. As to `O=C(Nc1ncc([N+](=O)[O-])s1)c1cccs1`, the Potency entry was “inactive”. The value for `CN(N=O)C(=O)N[C@@H]1[C@@H](O)[C@H](O)[C@@H](CO)O[C@@H]1O` was “inactive”; that for `COc1cccc(O)c1O` was “inactive”.

Regarding `CN1CCc2cccc3c2[C@H]1Cc1ccc(O)c(O)c1-3`, the Potency is 55.5 µM (active) and 10.3 µM (active).

On to `CCCCNC(=O)NS(=O)(=O)c1ccc(C)cc1`, for which the Potency entry is “inactive”. In the case of `CCCCC(CC)C(=O)O` (stereo not given), the Potency entry was “inactive”. With `NC1CCCCC1` the entry was “inactive”. With `NC(=O)c1cccnc1` the entry was “inactive”.

As to `COc1ccc(C(Cl)=C(c2ccc(OC)cc2)c2ccc(OC)cc2)cc1`, the Potency result was “inactive”. In the case of `CN(C)C(=O)Nc1ccc(Cl)c(Cl)c1`, the Potency entry was “inactive”.

For the compound `CCc1nc(N)nc(N)c1-c1ccc(Cl)cc1`, the Potency result was “inactive”.

The record behind these values is PubChem BioAssay (Tox21).
